Source: PubChem
Only some compounds are listed: those with a hit (about 2.4% of all), similar ones and a draw of the others.
D2 PAM-1 = positive allosteric modulators of human D2 dopamine receptor. potentiation, % (concentration not given with the values). DiscoveRx D2 beta-arrestin cells, luminescence, 90 min; 100% = 57 uM dopamine signal. P14416. AID 624464. actives 0.23% (n = 360,000); in the data active = potentiation above about 50%; inconclusive = mostly about 30% to 49%
Target sequence (P14416 whole entry, looked up): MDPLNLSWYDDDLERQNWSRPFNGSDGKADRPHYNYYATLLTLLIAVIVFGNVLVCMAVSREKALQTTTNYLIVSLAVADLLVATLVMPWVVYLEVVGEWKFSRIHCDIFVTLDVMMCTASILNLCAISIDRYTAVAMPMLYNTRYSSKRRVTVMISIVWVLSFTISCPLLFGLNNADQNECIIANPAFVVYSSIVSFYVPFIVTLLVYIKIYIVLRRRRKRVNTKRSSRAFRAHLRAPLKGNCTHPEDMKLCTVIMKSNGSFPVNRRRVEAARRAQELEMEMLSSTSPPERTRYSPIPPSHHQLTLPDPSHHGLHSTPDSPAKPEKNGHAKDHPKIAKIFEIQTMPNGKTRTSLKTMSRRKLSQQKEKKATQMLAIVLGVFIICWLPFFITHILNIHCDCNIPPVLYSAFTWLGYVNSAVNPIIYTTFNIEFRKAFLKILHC
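PathHunter D2 cells, attached overnight at 37 deg C, received compound in DMSO plus dopamine at EC20 (50 nM final) for 90 min at 37 deg C. Beta-arrestin recruitment was read as luminescence after 1 h with detection reagent at ambient temperature.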
D2 PAM-2 = D2 dopamine receptor (human) potentiation | AID 485347 | actives 0.34% (n = 340,000) | HEK293 T-REx D2, calcium flux, EC20 dopamine potentiation | P14416 | potentiation, % at 10 µM;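 active = potentiation over 3 SD above the plate norm, cut at about 30% in these data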
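Potentiation of an EC20 dopamine calcium response is measured in a force-coupled, tetracycline-inducible Hek293 Trex D2 line. Compound-only kinetic reads over 180 s flag agonists before dopamine addition.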
D2 ag-1 = activates the human D2 dopamine receptor; HEK293 T-REx D2 cells, calcium flux agonist mode; activation, % at 2 µM; actives 0.53% (n = 340,000);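 active = activation over 3 SD above normal in the single-dose calcium agonist read, cut at about 30% in these data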
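HEK293 Trex D2 cells, tetracycline-induced, o/n 30 C 5% CO2; no-wash Ca dye, RT 30–90 min; 10-cycle baseline, 23 nl cpd added, kinetic Ca read 180 s; agonist hits = positive Ca response.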
D2 antagonist = antagonists of human D2 dopamine receptor | P14416 | HEK293 TREx D2 cells, calcium flux, dopamine EC80 | inhibition, % at 10 µM | actives 2% (n = 340,000) | AID 485344; in the data active = inhibition above about 30%; inactive = below that, where a call was filed
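Dopamine at EC80 is the agonist stimulus; test compounds precede it by 180 s. Calcium flux read kinetically in a force-coupled, inducible HEK293 T-REx D2 cell line.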
D2 ag-2 = activates the human D2 dopamine receptor. P14416. actives 0.084% (n = 360,000). DiscoveRx PathHunter D2 beta-arrestin, luminescence, 90 min; 100% = 57 uM dopamine signal. AID 624465. activation, % (test concentration not listed); in the data active = activation above about 40%; inconclusive = between about 15% and that limit
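Agonist mode: compounds alone added to overnight-plated D2 PathHunter cells for 90 min at 37 C, with 57 uM final dopamine (EC100) defining full response. Beta-arrestin recruitment detected by chemiluminescent reagent, read after 1 h at ambient temperature.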
Each line names hits and unclear results; the compound was inactive in the other large screens.

CCOc1cc(CNCc2ccccc2)ccc1OCc1ccc(Cl)cc1	none (no result: D2 PAM-2, D2 ag-1, D2 antagonist)
COc1cc(C2C(=O)N(C3CCCCC3)CC(=O)N2Cc2ccc(C)cc2)ccc1OC(C)C (stereo unspecified)	none (no result: D2 PAM-1, D2 ag-1, D2 antagonist, D2 ag-2)
Cc1ccc2c(c1)N(C(=O)CCC(=O)NCc1ccccc1Cl)CC(C)O2 (stereo unspecified)	none (no result: D2 PAM-1, D2 antagonist, D2 ag-2)
O=C(COC(=O)/C=C/c1ccc(Cl)cc1)NC(=O)NCc1ccccc1	D2 antagonist 44
Cc1ccc(NC(=O)c2c(NC(=O)C(F)(F)F)sc3c2CCCCC3)cc1	none (no result: D2 PAM-1, D2 antagonist, D2 ag-2)
COc1ccccc1N(CC(O)Cn1ccnc1C)S(=O)(=O)c1ccc(C)cc1 (stereo unspecified)	D2 antagonist 67
CC1CC(C)CN(C(=O)/C=C/c2ccc(S(=O)(=O)N3CCOCC3)cc2)C1 (stereo unspecified)	D2 antagonist 30
CCOC(=O)N1CCN(c2c(NCCc3ccc(OC)c(OC)c3)c(=O)c2=O)CC1	D2 antagonist 36
Nc1[nH]n2c(=O)c3c(nc2c1N=Nc1ccccc1)CCCC3	D2 antagonist 37.5
CCC(C)NC(=O)C1CCN(C(=O)c2cc3sccc3n2Cc2ccc(Cl)cc2)CC1 (stereo unspecified)	none (no result: D2 PAM-1, D2 antagonist, D2 ag-2)
COc1ccc(OC)c(CCNC(=O)c2ccc(NC3=NC4CS(=O)(=O)CC4S3)cc2)c1 (stereo unspecified)	D2 antagonist 34.5
Cc1nn(C)c2c1c(C(F)(F)F)cc(=O)n2C(C)C(=O)NCCc1ccc(Cl)cc1 (stereo unspecified)	none (no result: D2 PAM-1, D2 antagonist, D2 ag-2)
Cc1ccc(C)c(N2CCN(CCCNC(=O)Cn3cc4c(n3)CCCCC4)CC2)c1	D2 antagonist 65
O=C1CC(N2CCC(c3nc4ccccc4s3)CC2)C(=O)N1 (stereo unspecified)	D2 antagonist 33 (no result: D2 PAM-2)
CN(CC(=O)Nc1ccccc1Cl)C(=O)COC(=O)c1nc(Cl)ccc1Cl	none
CSc1ncc(C(=O)N2CCN(c3ccc(Cl)cc3)CC2)c(C)n1	none (no result: D2 PAM-1, D2 antagonist, D2 ag-2)
Cc1ccc(-c2cn3nc(N4CCCC(C(=O)Nc5ccc(F)cc5)C4)sc3n2)cc1 (stereo unspecified)	none (no result: D2 PAM-1, D2 antagonist, D2 ag-2)
CCCCCCCCCCCCCCCCn1cc[n+](CC(C)=O)c1	none
N#Cc1ccccc1OCCCN1CCC(Cc2ccccc2)CC1	D2 antagonist 85
CCOC(=O)/C=c1\s/c(=C\c2ccc3c(c2)OCCO3)c(=O)n1CC(=O)NCC1CCCO1 (stereo unspecified)	D2 antagonist 55
C=CCOc1ccccc1CN(C(=O)CCl)c1ccc2c(c1)OCO2	D2 antagonist 33
CN1C(=O)/C(=C/c2ccc(OCc3ccc(F)cc3)cc2)N(C)C1=S	none (no result: D2 PAM-2, D2 ag-1, D2 antagonist)
CC1=CC(C)(C)Nc2ccc(OC(=O)CN3C(=O)c4ccccc4C3=O)cc21	D2 PAM-1 113
Cc1ccc(S(=O)(=O)N(C)c2ccccc2)cc1	none
COCc1cc(=O)n2[nH]c(SCc3ccccc3)nc2n1	none
c1cc2c3c(cccc3c1)NC(c1ccc3c(c1)OCO3)N2	D2 ag-2 44
O=C(NCc1ccccc1C(F)(F)F)C1CC(c2cccc(F)c2)=NO1 (stereo unspecified)	D2 antagonist 42
N/C(Cc1cccc2ccccc12)=N\OC(=O)c1cccs1	none
O=C(Cn1c(=O)c2cccn2c2ccc(F)cc21)N1CCN(c2ccccc2)CC1	none (no result: D2 PAM-1, D2 antagonist, D2 ag-2)
Fc1ccccc1N1CCN(C2CCCN(Cc3cccc(C(F)(F)F)c3)C2)CC1 (stereo unspecified)	D2 antagonist 55
OCC1(CCOc2ccccc2)CCN(Cc2ccccc2OC(F)F)CC1	none
Cn1c(CCN2CCOCC2)nc2cc(NS(=O)(=O)c3ccccc3)ccc21	none
Cc1nnc(N/N=C/c2c(Cl)cccc2Cl)n1N	none
O=C(Nc1ccccc1)C1COc2ccccc2O1 (stereo unspecified)	none
CCOC(=O)c1ccc(NC(=O)CCc2c(C)nc3c(c(C)nn3-c3ccccc3)c2C)cc1	none (no result: D2 PAM-1, D2 antagonist, D2 ag-2)
O=C(COC(=O)/C=C/c1ccco1)NCc1ccccc1Cl	D2 antagonist 33
COc1cccc(OCCNCc2ccccc2)c1	D2 antagonist 41.1
COc1ccc(CNC(=O)CSc2ncc3c(n2)-c2ccc(Cl)cc2N(Cc2ccc(F)cc2)S3(=O)=O)cc1OC	none (no result: D2 PAM-1, D2 antagonist, D2 ag-2)
CCOC(=O)c1c(C)[nH]c(C)c1S(=O)(=O)NCC1CCN(Cc2ccccc2F)CC1	none
Cc1cc(C)c(NC(=O)C2CCCN(S(=O)(=O)c3c(C)noc3/C=C/N(C)C)C2)c(C)c1 (stereo unspecified)	D2 antagonist 33.4
CCOc1cc(/C=N/NC(=O)c2ccc(N(C)S(=O)(=O)c3ccccc3)cc2)ccc1OC	D2 antagonist 31
CC(C)CNC(=S)Nc1ccccc1F	D2 PAM-2 34
CC(C)(C)c1ccc(C(=O)Nc2ccc([N+](=O)[O-])cn2)cc1	D2 antagonist 36
Cc1ccc(C2(C)NC(=O)N(CC(=O)Nc3ccc(S(=O)(=O)Nc4nccs4)cc3)C2=O)cc1 (stereo unspecified)	D2 PAM-2 31
O=C(Nc1cc(Cl)cc(Cl)c1)N1CCCN(Cc2ccccc2)CC1	D2 antagonist 87
COC(=O)c1ccc(OC(=O)CN2C(=O)c3ccccc3C2=O)cc1	D2 PAM-1 75
COc1ccc(NC(=O)Nc2nnc(-c3ccccc3F)s2)cc1	D2 antagonist 41
O=C(Nc1ccc(N2CCOCC2)c(Cl)c1)c1ccc2c(c1)OCCO2	D2 antagonist 31
O=c1cc(C(F)(F)F)oc2c1ccc1ccccc12	D2 antagonist 34
O=C(CN1CCN(Cc2ccccc2)CC1)N1CCCc2ccccc21	D2 antagonist 32
Cc1ccc(/C=C/C(=O)c2cc(Br)ccc2OC(=O)c2ccco2)cc1	D2 antagonist 35
C=CCN(CC=C)CC(O)CN(c1cc([N+](=O)[O-])ccc1OC)S(=O)(=O)c1ccccc1 (stereo unspecified)	D2 antagonist 66
C=CCNC(=O)c1oc2ccc(S(=O)(=O)N3CCC4(CC3)OCCO4)cc2c1C	D2 PAM-2 33
Cc1ccccc1NC(=O)c1c(C)oc2ccc(O)c(CN3CCCCCC3)c12	none (no result: D2 PAM-1, D2 antagonist, D2 ag-2)
Cc1cc(C(=O)Nc2ccccc2C)on1	none
CSc1cccc(Nc2nc3c(S(=O)(=O)c4ccccc4)nnn3c3ccc(Cl)cc23)c1	none (no result: D2 PAM-1, D2 ag-1, D2 antagonist, D2 ag-2)
COc1ccc(NC(=O)c2cc(S(=O)(=O)N3CCCC3)cn2C)cc1Cl	D2 antagonist 38
NC(=O)c1ccsc1NC(=O)C1CCCN1S(=O)(=O)c1ccc(Cl)cc1 (stereo unspecified)	none
Cc1cc(Oc2ccc(C#N)cc2)nc(NCc2ccccc2)n1	D2 antagonist 42.4
CC1(C)C(c2cccs2)=[N+]([O-])C2(CCCCC/C2=N\O)N1O (stereo unspecified)	D2 PAM-1 inconclusive
COc1ccc(C(=O)NCCc2cnc[nH]2)cc1OC	D2 antagonist 35
O=C1c2ccccc2C(=O)N1Cc1ccco1	none
CC(=O)Nc1sc(N/N=C\c2ccccc2F)nc1-c1cccs1	D2 PAM-1 64, D2 ag-2 inconclusive
Nc1cc([N+](=O)[O-])ccc1Nc1ccccc1	none
